# Source: PubChem BioAssay AID504332 (National Center for Advancing Translational Sciences (NCATS), 2011)
# Screen size: about 350,000 compounds; about 31,000 (8.9%) were called active. About 15% were inconclusive and are not listed. For the sample, actives were picked, then their nearest neighbours and some compounds at random. Unmarked numbers belong to inactive results. Calls come from the whole dose curve; as a rule, active = well fitted inhibition curve with a large enough effect; inconclusive = small, poorly fitted or top-dose-only effect; inactive = no such curve, though single readings can be large or run the other way.
# Target: Histone-lysine N-methyltransferase EHMT2 (Homo sapiens) (UniProt Q96KQ7)
# Assay: qHTS Assay for Inhibitors of Histone Lysine Methyltransferase G9a; note: nearly all actives have a fitted effect of over 75% in size
# Conditions: G9a H3K9 monomethylation, AlphaScreen, 2 h; series mostly up to 59 µM; activity, negative = inhibition: at the top concentration
# How it was run: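 Step 1: enzyme (final 20 nM) with compound, 15 min RT. Step 2: substrate peptide 500 nM and SAM 20 uM, 2 h RT. Step 3: anti-H3K9me1 antibody and AlphaScreen beads, 10 min, then plate read.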
# % is set by controls: 0 for no effect and ±100 for the full control effect; potency is the fitted concentration of half-maximal effect.
# Chain of Histone-lysine N-methyltransferase EHMT2 (Homo sapiens) (Q96KQ7 913-1193 limits assumed): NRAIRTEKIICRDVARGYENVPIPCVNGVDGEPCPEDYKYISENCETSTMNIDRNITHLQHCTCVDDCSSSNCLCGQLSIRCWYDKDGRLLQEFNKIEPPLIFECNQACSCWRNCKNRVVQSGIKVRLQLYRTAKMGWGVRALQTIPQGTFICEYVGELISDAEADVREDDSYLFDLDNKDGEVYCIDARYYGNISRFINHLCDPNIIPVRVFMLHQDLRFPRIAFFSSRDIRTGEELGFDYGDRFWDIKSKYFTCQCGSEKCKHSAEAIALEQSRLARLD
Compound,"activity, negative = inhibition",Potency
CCOc1ccc(-n2c(C)nc3c(cnn3-c3ccc(C)cc3)c2=O)cc1,11.5%,–
CCn1nc(C(=O)Nc2ccc(N3CCOCC3)cc2)c2ccccc2c1=O,17.9% [at 12.7 µM],–
Cc1ccc(NN=C2C(=O)OC(C)(C)OC2=O)c(C)c1,-26.1% [at 102 µM],–
CCOCCn1[nH]c2ccccc2c1=O,-9.31% [at 2.33 µM],–
CCOC(=O)CSc1nnc(CNc2nc(-c3ccccc3)cs2)n1C,2.05% [at 12.7 µM],–
O=C(C1Cc2ccccc2CN1C(=O)c1ccco1)N1CCN(c2ccccc2)CC1 (configuration not stated),-27.1%,–
CCOC(=O)C1=C(CCc2ccccc2)NC(=O)NC1c1ccc2ccccc2c1 (configuration not stated),-5.48% [at 102 µM],–
O=C(CN1C(=O)C2C3C=CC(C3)C2C1=O)Nc1nc(-c2ccccn2)cs1 (configuration not stated),–,39.8 µM (active)
CCc1cc(C(c2ccccc2OC)N2CCOCC2)c(NC(=O)c2ccccc2)s1 (configuration not stated),7.98% [at 0.501 µM],–
C=CCOc1c(CNn2cn[nH]c2=S)cccc1OC,–,20 µM (active)
COc1cc(-c2nn3c(-c4cccc(C)c4)nnc3s2)cc(OC)c1OC,-23.6% [at 12.7 µM],–
CCOC(=O)c1c(NC(=O)c2ccc(S(=O)(=O)N(C)CC3CCCO3)cc2)sc2c1CC(C)(C)NC2(C)C (configuration not stated),69.6% [at 102 µM],–
COc1cn(CC(=O)Nc2cccc(C)c2C)c(CN2CCCCC2)cc1=O,4.69%,–
Cc1cc(C)nc(Nc2ncn[nH]2)n1,11.3% [at 102 µM],–
CCOc1ccc(NS(=O)(=O)c2ccc(OCC(=O)NCCCOC)cc2)cc1,1.35% [at 12.7 µM],–
COc1ccc(OCC(=O)N2CCOCC2)cc1,6.34% [at 12.7 µM],–
COc1cc(C(=O)NNC(=O)CN2C(=O)NC3(CCCC3)C2=O)cc(OC)c1OC,-2.65%,–
NC(=O)c1ccsc1NC(=O)COC(=O)COc1ccc(C=O)cc1,-1.54% [at 12.7 µM],–
Cn1c(SCC(=O)N2CCCc3ccccc32)nc2ccccc2c1=O,21%,–
Cc1cc(C)n(-c2ccc(Cl)c(C(=O)O)n2)n1,12.4% [at 102 µM],–
COc1cccc(C(=O)OCC(=O)c2[nH]c(C)c(C(C)=O)c2C)c1,-42.2% [at 12.7 µM],–
COc1ccc(N(Cc2ccc(N(C)C)cc2)C(=O)c2ccc(S(C)(=O)=O)cc2)cc1,–,12.6 µM (active)
Cc1csc2nc(COC(=O)c3ccccc3NC(=O)c3ccccc3Cl)cc(=O)n12,6.79%,–
O=c1cc(CO)oc(C(Nc2cccc(C(F)(F)F)c2)c2ccccn2)c1O (configuration not stated),–,1.26 µM (active)
CCN(CC)c1ccc(/C=N/NC(=O)CNC(=O)c2cccs2)cc1,–,50.1 µM (active)
CCCNC(=O)c1onc(CSc2ccc(F)cc2)c1C(=O)NC(C)C,20% [at 2.33 µM],–
COc1cccc(C(=O)c2sc3nc(-c4ccccc4)cc(C(F)(F)F)c3c2N)c1,71%,–
